Records with an inconclusive call do not appear. Active and inactive are the calls of the source. Rule for the calls: active = hit-call score of the fitted dose curve at least 0.9, where 1 is the maximum; inconclusive = response in the unintended direction; inactive = score below 0.9. Peptide text beside a SMILES is read from it.
Experiments:
[1] = TOX21_p53_BLA_p3_viability: Viability Assessment in the Tox21 HCT-116 p53 Agonism Beta-lactamase Assay, Phase 3 (AID 2283593);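 note: cells exposed to compound for 16 h before reading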
How it was run: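 HCT116 cells, 4000/well, dosed 5 h after plating by pin transfer (217-fold dilution from DMSO stock) and incubated 16 h at 37C, 5% CO2. Viability read as ATP luminescence with CellTiter-Glo after 30 min at room temperature.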

[2] = target: Cellular tumor antigen p53 (Homo sapiens) (UniProt P04637); assay: TOX21_p53_BLA_p3_ratio: Tox21 HCT-116 p53 Agonism Beta-lactamase Assay, Ratio, Phase 3 (AID 2283596)
How it was run: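 Cells were seeded at 4000/well, rested 5 h at 37C, then dosed with DMSO compound solutions (217-fold dilution) for 16 h. CCF4-AM substrate was loaded for 2 h at room temperature, and the 460/530 nm emission ratio was fitted for gain of signal versus DMSO.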

[3] = TOX21_p53_BLA_p4_viability: Viability Assessment in the Tox21 HCT-116 p53 Agonism Beta-lactamase Assay, Phase 4 (AID 2283597);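 note: hits lower the luminescence signal meaning cytotoxicity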
How it was run: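 4000 HCT116 cells per well; 5 h attachment; compounds from DMSO, 217-fold dilution; 16 h at 37C. Then CCF4-AM, 2 h RT, followed by CellTiter-Glo, 30 min RT, luminescence. Decrease = cytotoxicity.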

[4] = TOX21_p53_BLA_p5_viability: Viability Assessment in the Tox21 HCT-116 p53 Agonism Beta-lactamase Assay, Phase 5 (AID 2283600)
How it was run: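 Decreased CellTiter-Glo luminescence denotes lost viability. Exposure: 16 h at 37C, 5% CO2, with compounds from DMSO stocks diluted 217-fold in wells of 4000 cells.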

[5] = target: Cellular tumor antigen p53 (Homo sapiens) (UniProt P04637); assay: TOX21_p53_BLA_p5_ratio: Tox21 HCT-116 p53 Agonism Beta-lactamase Assay, Ratio, Phase 5 (AID 2283599)
How it was run: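 HCT-116 p53-bla cells (4000/well) plated 5 h, dosed with compound (217-fold DMSO dilution) for 16 h at 37 C; CCF4-AM substrate 2 h at room temperature. Activity is the 460/530 nm emission ratio (405 nm excitation), fitted in gain-of-signal direction versus DMSO.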

[6] = target: Cellular tumor antigen p53 (Homo sapiens) (UniProt P04637); assay: TOX21_p53_BLA_p4_ratio: Tox21 HCT-116 p53 Agonism Beta-lactamase Assay, Ratio, Phase 4 (AID 2283601)
How it was run: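 HCT-116 p53 beta-lactamase reporter cells (4000/well) preincubated 5 h, then compound (217-fold dilution of DMSO stock) for 16 h at 37C. CCF4-AM substrate added 2 h at room temperature; 460/530 nm emission ratio fitted upward versus DMSO.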

[7] = Tanguay_ZF_120hpf_MORT_legacy: (Legacy) Oregon State University Tanguay Lab 120 Hour Post-fertilization zebrafish Assay for Mortality (AID 2283633)
How it was run: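 Dechorionated Tropical 5D wild-type zebrafish embryos, one per well from 6 hpf, static exposure in 0.64% DMSO at 28C until 120 hpf. Mortality scored as binary by brightfield microscopy at 24 and 120 hpf.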

[8] = Tanguay_ZF_120hpf_AXIS_legacy: (Legacy) Oregon State University Tanguay Lab 120 Hour Post-fertilization zebrafish Assay for Body Axis Malformation (AID 2283635)
How it was run: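 Dechorionated wild-type Tropical 5D zebrafish embryos, one per well, statically exposed from 6 hpf to 120 hpf at 28C in 0.64% DMSO final. Body axis malformation scored present/absent by brightfield microscopy at 120 hpf; dead embryos excluded.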

[9] = Tanguay_ZF_120hpf_SNOU_legacy: (Legacy) Oregon State University Tanguay Lab 120 Hour Post-fertilization zebrafish Assay for Snout Malformation (AID 2283637)
How it was run: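 Binary brightfield scoring of snout malformation at 120 hpf. Dechorionated 5D wild-type embryos, one per well, static exposure from 6 hpf at 28C, sealed and dark; final DMSO 0.64% (vol/vol), DMSO as baseline; 5uM trimethyltin chloride positive control.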

[10] = Tanguay_ZF_120hpf_JAW_legacy: (Legacy) Oregon State University Tanguay Lab 120 Hour Post-fertilization zebrafish Assay for Jaw Malformation (AID 2283638)
How it was run: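 Dechorionated Tropical 5D wild-type zebrafish embryos, one per well, exposed statically from 6 hpf to 120 hpf at 28C in 0.64% DMSO. Jaw malformation was scored by brightfield microscopy as present or absent. It was not scored in dead embryos.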

[11] = Tanguay_ZF_120hpf_OTIC_legacy: (Legacy) Oregon State University Tanguay Lab 120 Hour Post-fertilization zebrafish Assay for Otic Vesicle Malformation (AID 2283639)
How it was run: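 Wild-type zebrafish larvae, whole-embryo exposure from early stage to 120 hpf at 28C. Binary brightfield scoring of otic vesicle morphology, fitted in the positive direction against the DMSO baseline.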

[12] = Tanguay_ZF_120hpf_PE_legacy: (Legacy) Oregon State University Tanguay Lab 120 Hour Post-fertilization zebrafish Assay for Pericardial Edema (AID 2283640)
How it was run: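 Tropical 5D wild-type zebrafish embryos were statically exposed until 120 hpf at 28C, with 0.64% DMSO final. Pericardial edema was scored by brightfield as present or absent; endpoints were not scored in dead embryos.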

[13] = Tanguay_ZF_120hpf_SOMI_legacy: (Legacy) Oregon State University Tanguay Lab 120 Hour Post-fertilization zebrafish Assay for Somite Malformation (AID 2283647)
How it was run: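 Dechorionated Tropical 5D wild-type zebrafish embryos, one per well from 6 hpf, statically exposed at 28C to 120 hpf in 0.64% DMSO; somite malformation scored present/absent by brightfield; trimethyltin 5 uM positive control; dead embryos not scored.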

[14] = Tanguay_ZF_120hpf_PFIN_legacy: (Legacy) Oregon State University Tanguay Lab 120 Hour Post-fertilization zebrafish Assay for Pectoral Fin Malformation (AID 2283648);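 note: each larva judged yes or no for fin defect by brightfield with dead larvae skipped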
How it was run: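 Binary pectoral fin malformation call at 120 hpf by brightfield microscopy; 5D wild-type zebrafish, chorion removed at 4 hpf, one embryo per well from 6 hpf, static exposure at 28C; DMSO (0.64% final) as baseline.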

[15] = Tanguay_ZF_120hpf_CFIN_legacy: (Legacy) Oregon State University Tanguay Lab 120 Hour Post-fertilization zebrafish Assay for Caudal Fin Malformation (AID 2283649)
How it was run: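 Dechorionated Tropical 5D wild-type embryos, one per well from 6 hpf, static exposure to 120 hpf at 28C in 0.64% DMSO. Caudal fin malformation scored by brightfield as present/absent; not scored in dead embryos.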

[16] = Tanguay_ZF_120hpf_PIG_legacy: (Legacy) Oregon State University Tanguay Lab 120 Hour Post-fertilization zebrafish Assay for Pigmentation Malformation (AID 2283650)
How it was run: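 Brightfield scoring of pigmentation malformation at 120 hpf, recorded as binary present/absent per larva. Exposure: dechorionated 5D wild-type embryos, one per well, static from 6 hpf at 28C, final DMSO 0.64% (vol/vol). Dead embryos not scored.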

[17] = Tanguay_ZF_120hpf_CIRC_legacy: (Legacy) Oregon State University Tanguay Lab 120 Hour Post-fertilization zebrafish Assay for Circulatory Malformation (AID 2283651)
How it was run: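 Binary circulatory-malformation call at 120 hpf via brightfield imaging, relative to DMSO controls. Embryos (5D strain, chorion removed) received static, light-shielded exposure at 28C.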

[18] = Tanguay_ZF_120hpf_YSE_legacy: (Legacy) Oregon State University Tanguay Lab 120 Hour Post-fertilization zebrafish Assay for Yolk Sac Edema (AID 2283634)
How it was run: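 Dechorionated Tropical 5D wild-type zebrafish embryos were exposed statically, one per well, from 6 to 120 hpf at 28C in 0.64% DMSO. Yolk sac edema was scored present/absent by brightfield at 120 hpf, and dead embryos were excluded.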

[19] = Tanguay_ZF_120hpf_BRAI_legacy: (Legacy) Oregon State University Tanguay Lab 120 Hour Post-fertilization zebrafish Assay for Brain Malformation (AID 2283641)
How it was run: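 Tropical 5D wild-type zebrafish embryos exposed statically until 120 hpf at 28C, 0.64% DMSO final, sealed and dark. Brain malformation scored present/absent by brightfield at 120 hpf; dead embryos excluded. Trimethyltin chloride 5uM positive control.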

Measured: outcome

Chain of Cellular tumor antigen p53 (Homo sapiens) (P04637 whole entry, looked up): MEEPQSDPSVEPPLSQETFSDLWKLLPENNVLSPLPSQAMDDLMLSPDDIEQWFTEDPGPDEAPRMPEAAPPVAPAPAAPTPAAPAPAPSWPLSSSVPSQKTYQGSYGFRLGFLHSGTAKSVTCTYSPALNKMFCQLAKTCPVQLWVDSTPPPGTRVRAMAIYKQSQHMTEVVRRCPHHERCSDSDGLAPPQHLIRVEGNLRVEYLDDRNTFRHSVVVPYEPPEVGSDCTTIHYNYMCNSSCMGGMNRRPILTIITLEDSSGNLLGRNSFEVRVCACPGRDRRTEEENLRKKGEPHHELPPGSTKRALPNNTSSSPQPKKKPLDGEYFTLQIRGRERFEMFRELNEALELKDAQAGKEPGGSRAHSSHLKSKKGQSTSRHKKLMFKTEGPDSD

Clc1cc(Cl)c(Cl)c(Cl)c1Cl
inactive: [1] | [2] | [3] | [4]

CC=C(C)C=CC=C(C)C
inactive: [1] | [2] | [3] | [5] | [6]

N#CC1(N)CCCCC1
inactive: [1] | [2] | [3] | [5] | [4] | [6]

COC(=O)[C@H](Cc1ccccc1)NC(=O)[C@@H](N)CC(=O)O (H-Asp-Phe-OMe)
inactive: [1] | [2] | [3] | [5] | [4] | [6]

CC(=O)CC(=O)Nc1ccccc1C
inactive: [1] | [2] | [5] | [4]

CCC1COC(=O)O1 (stereo not given)
inactive: [1] | [2] | [5] | [4] | [6]

Nc1ncnc2nc[nH]c12
inactive: [1] | [2] | [5] | [6]

Cc1ccccc1CCO
inactive: [1] | [2] | [5]

C=Cc1ccc(OC(C)=O)cc1
inactive: [1] | [2] | [5] | [4]

O=C(O)c1ccc2c(c1)C(=O)OC2=O
inactive: [1] | [2] | [3] | [4] | [6]

CCCC1CCCC(=O)O1 (stereo not given)
inactive: [1] | [2] | [5] | [4] | [6]

O=C(O)CCCC(=O)O
inactive: [1] | [2] | [5] | [4] | [6]

CC12CCC(CC1)C(C)(C)O2
inactive: [1] | [2] | [5] | [6]

CC(=O)c1ccccc1O
inactive: [1] | [2] | [5]

CC/C=C\CCOC(=O)c1ccccc1O
inactive: [1] | [2] | [5] | [4] | [6]

Cc1ccc(S(=O)(=O)N=C=O)cc1
inactive: [1] | [2] | [5] | [4] | [6]

c1ccc2c(c1)[nH]c1ccccc12
inactive: [1] | [2] | [5] | [4] | [6]

C=CC(=O)OCC(C)OCC(C)OCC(C)OC(=O)C=C (stereo not given)
inactive: [1] | [2] | [5] | [6]

CCCCNC(=S)NCCCC
inactive: [1] | [2] | [3] | [4] | [6]

Cc1c(C(=O)c2c[nH]n(C)c2=O)ccc(S(C)(=O)=O)c1C1=NOCC1
inactive: [1] | [2] | [5] | [4] | [6]

CC(C)OC(=O)c1ccccc1
inactive: [1] | [2] | [5] | [6]

CC1OC(=O)C(C)OC1=O (stereo not given)
inactive: [1] | [2] | [4]

OCCCc1ccccc1
inactive: [1] | [2] | [5] | [6]

CC(=O)CCC=C(C)C
inactive: [1] | [2] | [5] | [4] | [6]

CC(C)=CCl
inactive: [1] | [2] | [3] | [4] | [6]

COc1ccc(C(=O)c2ccccc2)c(O)c1
inactive: [1] | [2] | [5] | [4]

C=CC(=O)OCCCCCCCCCC
inactive: [1] | [2] | [5] | [4]

O=C(O)c1cc(O)c2ccccc2c1O
inactive: [1] | [2] | [5] | [4] | [6]

CCC(C)(O)CCCC(C)C (stereo not given)
inactive: [1] | [2] | [5] | [4] | [6]

CCN1CCCC1=O
inactive: [1] | [2] | [5] | [4] | [6]

CCCCCCCCCCCC(=O)OCC
inactive: [1] | [2] | [5] | [4] | [6]

CC(C)=CCCC(C)=CC#N
inactive: [1] | [2] | [5] | [6]

CC(C)c1cccc(C(C)C)c1N
inactive: [1] | [2] | [5]

CC(C)(C)C1CCC(=O)CC1
inactive: [1] | [2] | [5] | [4] | [6]

C=CC(=O)OCCCCCCCC(C)C
inactive: [1] | [2] | [3] | [4] | [6]

CCCCCC[C@@H](O)C/C=C\CCCCCCCC(=O)OCC(O)CO (stereo not given in full)
inactive: [1] | [2] | [3] | [6]

Cc1cc(C)n(CO)n1
inactive: [1] | [2] | [5] | [4]

CCOC(=O)/C=C\C(=O)OCC
inactive: [1] | [2] | [5] | [4] | [6]

O=C(C=Cc1ccccc1)OCCc1ccccc1
inactive: [1] | [2] | [4]

C[Si]1(C)O[Si](C)(C)O[Si](C)(C)O[Si](C)(C)O[Si](C)(C)O1
inactive: [4] | [6]

CC1=NN(c2ccc(S(=O)(=O)O)cc2)C(=O)C1N=Nc1ccccc1 (stereo not given)
inactive: [3] | [6]

CCCC(C)C(=O)OCC (stereo not given)
inactive: [2] | [3] | [6]

CC(=O)OC(C)c1ccccc1 (stereo not given)
inactive: [2] | [5] | [4] | [6]

N#Cc1ccc(C2CCCc3cncn32)cc1 (stereo not given)
inactive: [5] | [4] | [6]

CC(=O)C(C)C
inactive: [2] | [5] | [4] | [6]

Nc1ccc(C(=O)O)cc1
not listed: [1] | [3] | [18] | [19]
inactive: all other assays above

CC1CCC(C(C)(C)S)C(=O)C1 (stereo not given)
inactive: [2] | [3] | [5] | [6]

CCc1occc(=O)c1O
inactive: [4]

Cc1ccc([N+](=O)[O-])cc1N
not listed: [1] | [3]
inactive: all other assays above

CO[Si](CCCS)(OC)OC
inactive: [2] | [5] | [4] | [6]

CCCc1ccc(O)c(OC)c1
inactive: [2] | [5] | [4] | [6]

CCN1CN(CC)CN(CC)C1
inactive: [3]

CCC(C)C(=O)OCCc1ccccc1 (stereo not given)
inactive: [2] | [5] | [4]

CCCCCCCCCCCCC
inactive: [2] | [5] | [4] | [6]

— PubChem BioAssay (EPA / NIEHS)
